Laboratory results published in PubChem BioAssay AID1159580 (chemical genetic matrix, 2015).
Values joined by “and” are separate entries in the source; they are usually repeats but may differ in a detail not shown here. Identical values can stand only once. Among all 5,500 compounds or so, about 2,000 (36%) were called active. About 18% were inconclusive and are not listed. No stated cut-off is given here; in the data, active means normalized growth mostly below about 0.91 (no sharp cut-off); inconclusive means no clear call, values can overlap the other calls; inactive means mostly above about 0.92. The list shows a part of the results.

Assay: chemical genetic growth profiling, strain panel (AID 1159580);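 further: tested at 20 µM; growth read once vehicle control cultures reached saturation at 30 °C; 1 = growth at the plate median or of vehicle wells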
Details: S. cerevisiae deletion strains, growth OD
[1] = locus YNL153C, strain GIM3, stronger effect = lower value
[2] = locus YAL040C, strain CLN3, stronger effect = lower value
[3] = locus YCL061C, strain MRC1 (second series), stronger effect = lower value
[4] = locus YDR363W, strain ESC2, stronger effect = lower value
[5] = locus YER002W, strain NOP16, stronger effect = lower value
[6] = locus YNL175C, strain NOP13, stronger effect = lower value
[7] = locus YNL197C, strain WHI3, stronger effect = lower value
[8] = locus YNL224C, strain SQS1, stronger effect = lower value
[9] = locus YOR083W, strain WHI5 (second series), stronger effect = lower value

Measured: normalized growth

Nc1ncnc2c1ncn2C1C[C@H](O)[C@@H](CO)O1 (some centres not stated)
active: locus YLR113W, strain HOG1, stronger effect = lower value 0.845
0.995 (inactive) and 0.849 (active): locus YHR030C, strain SLT2, stronger effect = lower value
inactive: locus YAL013W, strain DEP1, stronger effect = lower value 0.998 | locus YAL021C, strain ccr4, stronger effect = lower value 1.03 | locus YAL026C, strain drs2, stronger effect = lower value 1.02 | locus YAL030W, strain snc1, stronger effect = lower value 1.01 | locus YBL061C, strain skt5, stronger effect = lower value 1.01 | locus YBR009C, strain hhf1, stronger effect = lower value 1.02 | locus YBR021W, strain FUR4, stronger effect = lower value 1.02 | locus YBR023C, strain chs3, stronger effect = lower value 1 | locus YBR171W, strain sec66, stronger effect = lower value 1.03 | locus YBR229C, strain ROT2, stronger effect = lower value 0.962 | locus YBR231C, strain swc5, stronger effect = lower value 1.01 | locus YBR279W, strain paf1, stronger effect = lower value 1.01 | locus YCL011C, strain gbp2, stronger effect = lower value 1.02 | locus YCL016C, strain dcc1, stronger effect = lower value 1.01 | locus YCL029C, strain bik1, stronger effect = lower value 0.998 | locus YCL061C, strain MRC1, stronger effect = lower value 1.02 | locus YCL069W, strain vba3, stronger effect = lower value 1.01 | locus YCR088W, strain abp1, stronger effect = lower value 1.01 | locus YDL005C, strain med2, stronger effect = lower value 1.02 | locus YDL035C, strain GPR1, stronger effect = lower value 0.99 | locus YDL040C, strain nat1, stronger effect = lower value 1.01 | locus YDL074C, strain BRE1, stronger effect = lower value 1.01 | locus YDL101C, strain DUN1, stronger effect = lower value 0.99 | locus YDL185W, strain tfp1, stronger effect = lower value 0.986 | locus YDL192W, strain arf1, stronger effect = lower value 1 | locus YDR001C, strain nth1, stronger effect = lower value 1.01 | locus YDR069C, strain doa4, stronger effect = lower value 1.02 | locus YDR101C, strain arx1, stronger effect = lower value 1.04 | locus YDR137W, strain rgp1, stronger effect = lower value 1.02 | locus YDR159W, strain sac3, stronger effect = lower value 1.03 | locus YDR162C, strain NBP2, stronger effect = lower value 0.984 | locus YDR195W, strain ref2 0.994 | locus YDR297W, strain sur2, stronger effect = lower value 1.01 | locus YDR318W, strain mcm21, stronger effect = lower value 0.968 | locus YDR334W, strain swr1, stronger effect = lower value 1.01 | locus YDR335W, strain msn5, stronger effect = lower value 1 | locus YDR388W, stronger effect = lower value 0.993 | locus YDR392W, strain spt3, stronger effect = lower value 1.01 | locus YDR502C, strain sam2, stronger effect = lower value 0.991 | locus YEL003W, strain gim4, stronger effect = lower value 1.02 | locus YEL037C, strain rad23, stronger effect = lower value 1 | locus YEL061C, strain CIN8 (second series), stronger effect = lower value 1.02 | locus YEL061C, strain CIN8, stronger effect = lower value 1 | locus YER015W, strain faa2, stronger effect = lower value 1.01 | locus YER016W, strain bim1, stronger effect = lower value 1.02 | locus YER110C, stronger effect = lower value 0.993 | locus YER111C, strain swi4, stronger effect = lower value 1.02 | locus YER155C, strain BEM2 (second series), stronger effect = lower value 1.03 | locus YER155C, strain BEM2, stronger effect = lower value 0.998 | locus YER167W, strain BCK2, stronger effect = lower value 0.996 | locus YFR010W, strain ubp6, stronger effect = lower value 1.01 | locus YGL078C, strain dbp3, stronger effect = lower value 0.997 | locus YGL086W, strain mad1, stronger effect = lower value 1.06 | locus YGL167C, strain pmr1, stronger effect = lower value 1.02 | locus YGL173C, strain kem1, stronger effect = lower value 1.02 | locus YGL227W, strain vid30, stronger effect = lower value 1.01 | locus YGL240W, strain doc1, stronger effect = lower value 1.02 | locus YGL248W, strain PDE1, stronger effect = lower value 0.981 | locus YGL253W, strain hxk2, stronger effect = lower value 1.02 | locus YGR135W, strain pre9, stronger effect = lower value 0.98 | locus YGR252W, strain gcn5, stronger effect = lower value 0.953 | locus YHR013C, strain ard1, stronger effect = lower value 1.01 | locus YHR027C, strain rpn1, stronger effect = lower value 1 | locus YHR079C, strain IRE1 (second series), stronger effect = lower value 0.99 | locus YHR079C, strain IRE1, stronger effect = lower value 0.872 | locus YHR094C, strain hxt1, stronger effect = lower value 0.987 | locus YHR129C, strain ARP1, stronger effect = lower value 0.989 | locus YHR142W, strain chs7, stronger effect = lower value 1.02 | locus YHR200W, strain rpn10, stronger effect = lower value 0.987 | locus YIL066C, strain RNR3, stronger effect = lower value 0.986 | locus YIL073C, strain SPO22, stronger effect = lower value 0.994 | locus YIL125W, strain kgd1, stronger effect = lower value 0.994 | locus YIR030C, strain dcg1, stronger effect = lower value 0.991 | locus YJL092W, strain hpr5, stronger effect = lower value 1.01 | locus YJL095W, strain BCK1 (second series), stronger effect = lower value 1.01 | locus YJL095W, strain BCK1, stronger effect = lower value 0.989 and 0.886 | locus YJL115W, strain asf1, stronger effect = lower value 1.01 | locus YJL129C, strain trk1, stronger effect = lower value 1.03 | locus YJL134W, strain LCB3, stronger effect = lower value 0.996 | locus YJL154C, strain vps35, stronger effect = lower value 1.02 | locus YJL164C, strain tpk1, stronger effect = lower value 1.01 | locus YJL166W, strain qcr8, stronger effect = lower value 1.03 | locus YJL168C, strain set2, stronger effect = lower value 0.995 | locus YJL187C, strain SWE1 (second series), stronger effect = lower value 0.99 | locus YJL187C, strain SWE1, stronger effect = lower value 1.01 | locus YJR043C, strain POL32, stronger effect = lower value 0.996 | locus YJR066W, strain TOR1, stronger effect = lower value 0.853 | locus YKL009W, strain mrt4, stronger effect = lower value 0.987 | locus YKL068W, stronger effect = lower value 0.991 | locus YKL085W, strain MDH1 (second series), stronger effect = lower value 0.997 | locus YKL085W, strain MDH1, stronger effect = lower value 0.997 | locus YKL160W, strain elf1, stronger effect = lower value 1.01 | locus YKL190W, strain CNB1, stronger effect = lower value 0.993 | locus YKR001C, strain vps1, stronger effect = lower value 1.01 | locus YKR026C, strain gcn3, stronger effect = lower value 1.02 | locus YKR091W, strain srl3, stronger effect = lower value 1.01 | locus YLL001W, strain dnm1, stronger effect = lower value 1.02 | locus YLL026W, stronger effect = lower value 1.01 | locus YLL041C, strain sdh2, stronger effect = lower value 1.02 | locus YLR027C, strain aat2, stronger effect = lower value 1.02 | locus YLR039C, strain RIC1, stronger effect = lower value 1.04 | locus YLR058C, strain SHM2, stronger effect = lower value 0.985 | locus YLR102C, strain apc9, stronger effect = lower value 0.999 | locus YLR221C, strain rsa3, stronger effect = lower value 1.01 | locus YLR258W, strain gsy2, stronger effect = lower value 1.01 | locus YLR262C, strain YPT6 (second series), stronger effect = lower value 0.998 | locus YLR262C, strain YPT6, stronger effect = lower value 1.04 | locus YLR268W, strain sec22, stronger effect = lower value 1.04 | locus YLR320W, strain mms22, stronger effect = lower value 1.03 | locus YLR330W, strain CHS5, stronger effect = lower value 0.994 | locus YLR342W, strain FKS1 (second series), stronger effect = lower value 1.02 | locus YLR342W, strain FKS1, stronger effect = lower value 1.03 | locus YLR357W, strain rsc2, stronger effect = lower value 1.01 | locus YLR370C, strain arc18, stronger effect = lower value 1.02 | locus YLR371W, strain rom2, stronger effect = lower value 0.98 | locus YLR384C, strain iki3, stronger effect = lower value 1.01 | locus YLR418C, strain cdc73, stronger effect = lower value 0.966 | locus YML016C, strain PPZ1, stronger effect = lower value 0.997 | locus YML032C, strain rad52, stronger effect = lower value 0.966 | locus YML120C, strain ndi1, stronger effect = lower value 1.01 | locus YML124C, strain tub3, stronger effect = lower value 0.99 | locus YMR058W, strain fet3, stronger effect = lower value 1.02 | locus YMR078C, strain ctf18, stronger effect = lower value 0.993 | locus YMR125W, strain sto1, stronger effect = lower value 1.01 | locus YMR129W, stronger effect = lower value 1.01 | locus YMR205C, strain PFK2, stronger effect = lower value 1.05 | locus YMR223W, strain ubp8, stronger effect = lower value 0.986 | locus YMR231W, strain pep5, stronger effect = lower value 0.991 | locus YMR307W, strain GAS1, stronger effect = lower value 0.988 | locus YNL067W, strain RPL9B, stronger effect = lower value 0.995 | locus YNL071W, strain lat1, stronger effect = lower value 1.02 | [1] 0.987 | locus YNL183C, strain NPR1, stronger effect = lower value 0.855 | locus YNL209W, strain ssb2, stronger effect = lower value 1.01 | locus YNL233W, strain BNI4, stronger effect = lower value 1 | locus YNL248C, strain rpa49, stronger effect = lower value 1.01 | locus YNL250W, strain rad50, stronger effect = lower value 0.987 | locus YNL271C, strain bni1, stronger effect = lower value 0.992 | locus YNL298W, strain CLA4, stronger effect = lower value 0.989 | locus YNL307C, strain MCK1, stronger effect = lower value 1.01 | locus YNL322C, strain KRE1 (second series), stronger effect = lower value 1.02 | locus YNR049C, strain mso1, stronger effect = lower value 1.01 | locus YNR052C, strain pop2, stronger effect = lower value 0.985 | locus YOL012C, strain htz1 0.909 | locus YOL147C, strain pex11, stronger effect = lower value 0.995 | locus YOR001W, strain rrp6, stronger effect = lower value 1.02 | locus YOR061W, strain CKA2, stronger effect = lower value 0.967 | locus YOR069W, strain VPS5, stronger effect = lower value 1 | locus YOR070C, strain gyp1, stronger effect = lower value 0.999 | locus YOR080W, strain dia2, stronger effect = lower value 1.02 | locus YOR083W, strain WHI5, stronger effect = lower value 1.01 | locus YOR106W, strain vam3, stronger effect = lower value 1.01 | locus YOR136W, strain idh2, stronger effect = lower value 1 | locus YOR144C, strain elg1, stronger effect = lower value 0.988 | locus YOR184W, strain ser1, stronger effect = lower value 0.988 | locus YOR231W, strain MKK1, stronger effect = lower value 0.873 | locus YOR265W, strain rbl2, stronger effect = lower value 0.987 | locus YOR270C, strain vph1, stronger effect = lower value 1.03 | locus YOR290C, strain snf2, stronger effect = lower value 1.02 | locus YOR316C, strain cot1, stronger effect = lower value 0.994 | locus YPL051W, strain arl3, stronger effect = lower value 1.01 | locus YPL078C, strain atp4, stronger effect = lower value 1.01 | locus YPL106C, strain sse1, stronger effect = lower value 1.02 | locus YPL240C, strain hsp82, stronger effect = lower value 1 | locus YPL256C, strain CLN2, stronger effect = lower value 0.911 | locus YPR119W, strain clb2, stronger effect = lower value 0.993 | locus YPR141C, strain kar3, stronger effect = lower value 0.988 | locus YPR163C, strain tif3, stronger effect = lower value 1 | locus YPR167C, strain met16, stronger effect = lower value 0.989 | strain wtn01, stronger effect = lower value 1.03

Nc1ncnc2c1ncn2[C@@H]1O[C@H](CO)[C@H](O)C1O (some centres not stated)
inactive: [2] 0.999 | [3] 0.998 | [4] 1.01 | [5] 1.01 | [1] 1.04 | [6] 1.02 | [7] 1.02 | [8] 1.02 | [9] 1.07

Nc1ncnc2c1ncn2[C@@H]1O[C@H](COP(=O)(O)CP(=O)(O)OP(=O)(O)O)[C@H](O)C1O (some centres not stated)
inactive: [2] 1.08 | [3] 0.999 | [4] 1 | [5] 0.983 | locus YGR078C, strain PAC10, stronger effect = lower value 1.02 | locus YJR075W, strain HOC1, stronger effect = lower value 1.02 | locus YMR263W, strain SAP30, stronger effect = lower value 1 | [6] 1 | [7] 1 | [8] 0.999 | [9] 1
